Experimental findings from PubChem BioAssay (NCATS) are described below.

Assay [1] is described as follows: Quantitative High-Throughput drug screen in 47 multiple myeloma cell lines against the NCATS MIPE library collection: KMS26_JCRB cell viability assay (AID 1918975).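 For viability (% of DMSO): 100% = DMSO-treated wells and 0% = wells with media only.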 Note: nearly all actives have a fitted effect of over 45% in size. Note: potency is the fitted concentration of half-maximal effect. The method in brief:
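Steps: seed 500 cells per well; pin-transfer MIPE 4.0 library; incubate 48 h at 37C, 5% CO2, humidified; add CellTiter-Glo, 5 min room temperature; read luminescence.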

A short description of assay [2]: Quantitative High-Throughput drug screen in 47 multiple myeloma cell lines against the NCATS MIPE library collection: MMM1_PLB cell viability assay (AID 1918976). Note: potency is the fitted concentration of half-maximal effect; nearly all actives have a fitted effect of over 35% in size. The method in brief: (§1)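 Cells were exposed to library compounds for 48 hours, after which ATP was measured by CellTiter-Glo. Signal was taken as median relative luminescence units.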
Assay [3] can be described thus: Quantitative High-Throughput drug screen in 47 multiple myeloma cell lines against the NCATS MIPE library collection: KMS34_JCRB cell viability assay (AID 1918985). Note: nearly all actives have a fitted effect of over 40% in size. Note: potency is the fitted concentration of half-maximal effect. The essentials: as §1
A short description of assay [4]: Quantitative High-Throughput drug screen in 47 multiple myeloma cell lines against the NCATS MIPE library collection: OCIMY5_PLB cell viability assay (AID 1918988). Note: nearly all actives have a fitted effect of over 65% in size. Note: potency is the fitted concentration of half-maximal effect. The essentials: as §1
Assay [5] in a line: Quantitative High-Throughput drug screen in 47 multiple myeloma cell lines against the NCATS MIPE library collection: U266_ATCC cell viability assay (AID 1919864). Note: potency is the fitted concentration of half-maximal effect; nearly all actives have a fitted effect of over 35% in size. The essentials: as §1
A short description of assay [6]: Quantitative High-Throughput drug screen in 47 multiple myeloma cell lines against the NCATS MIPE library collection: XG6_PLB cell viability assay (AID 1919865).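 For viability (% of control): 100% = DMSO-only wells and 0% = media-only wells.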 Note: nearly all actives have a fitted effect of over 40% in size. Note: potency is the fitted concentration of half-maximal effect. The method in brief:
as §1

Assay [7] is described as follows: Quantitative High-Throughput drug screen in 47 multiple myeloma cell lines against the NCATS MIPE library collection: XG1_PLB cell viability assay (AID 1919866). Note: nearly all actives have a fitted effect of over 35% in size. Note: potency is the fitted concentration of half-maximal effect. The method in brief:
as §1

Assay [8] is described as follows: Quantitative High-Throughput drug screen in 47 multiple myeloma cell lines against the NCATS MIPE library collection: OCIMY1_PLB cell viability assay (AID 1918979).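 For viability: 100% = DMSO-only wells and 0% = cell-free media-only wells.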 Note: nearly all actives have a fitted effect of over 35% in size. Note: potency is the fitted concentration of half-maximal effect. The method in brief:
as §1

A short description of assay [9]: Quantitative High-Throughput drug screen in 47 multiple myeloma cell lines against the NCATS MIPE library collection: LP1_DSMZ cell viability assay (AID 1918982). Note: nearly all actives have a fitted effect of over 35% in size. Note: potency is the fitted concentration of half-maximal effect. The essentials: as §1
A short description of assay [10]: Quantitative High-Throughput drug screen in 47 multiple myeloma cell lines against the NCATS MIPE library collection: L363_DSMZ cell viability assay (AID 1918984). Note: potency is the fitted concentration of half-maximal effect; nearly all actives have a fitted effect of over 40% in size. As to conditions: L363 myeloma viability, CellTiter-Glo ATP luminescence, 48 h; viability (% of control): at 45.8 µM (top of the series). The essentials:
as §1
On the technique in general: ATP-based viability assays read luminescence as a measure of living cells.

Assay [11] is described as follows: Quantitative High-Throughput drug screen in 47 multiple myeloma cell lines against the NCATS MIPE library collection: MOLP8_DSMZ cell viability assay (AID 1918977).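 Note: 100% = DMSO-only wells and 0% = media-only wells without cells; nearly all actives have a fitted effect of over 45% in size.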 The essentials: as §1
A short description of assay [12]: Quantitative High-Throughput drug screen in 47 multiple myeloma cell lines against the NCATS MIPE library collection: NCIH929_DSMZ cell viability assay (AID 1918978). Note: nearly all actives have a fitted effect of over 35% in size. Note: potency is the fitted concentration of half-maximal effect. The essentials: as §1
Assay [13] is described as follows: Quantitative High-Throughput drug screen in 47 multiple myeloma cell lines against the NCATS MIPE library collection: MM1R_ATCC cell viability assay (AID 1918981). Note: nearly all actives have a fitted effect of over 35% in size. Note: potency is the fitted concentration of half-maximal effect. The essentials:
as §1

Assay [14] can be described thus: Quantitative High-Throughput drug screen in 47 multiple myeloma cell lines against the NCATS MIPE library collection: KMS28PE_JCRB cell viability assay (AID 1918983). Note: nearly all actives have a fitted effect of over 35% in size. Note: potency is the fitted concentration of half-maximal effect. The method in brief: as §1
Assay [15] can be described thus: Quantitative High-Throughput drug screen in 47 multiple myeloma cell lines against the NCATS MIPE library collection: OPM1_PLB cell viability assay (AID 1918989).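 For viability (% of control): 100% = DMSO-only wells and 0% = media-only wells.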 Note: nearly all actives have a fitted effect of over 40% in size. Note: potency is the fitted concentration of half-maximal effect. The essentials: as §1
The nature of assay [16]: Quantitative High-Throughput drug screen in 47 multiple myeloma cell lines against the NCATS MIPE library collection: SKMM1_PLB cell viability assay (AID 1919863). Note: nearly all actives have a fitted effect of over 35% in size. Note: potency is the fitted concentration of half-maximal effect. To be noted: SKMM1 myeloma viability, CellTiter-Glo ATP, 48 h; viability: active compounds read low. The essentials: as §1
A short description of assay [17]: Quantitative High-Throughput drug screen in 47 multiple myeloma cell lines against the NCATS MIPE library collection: OCIMY7_PLB cell viability assay (AID 1918987). Note: nearly all actives have a fitted effect of over 65% in size. Note: potency is the fitted concentration of half-maximal effect. As to conditions: OCI-MY7 myeloma viability, CellTiter-Glo ATP, 48 h; viability (% of DMSO): at 45.8 µM (top of the series). The method in brief: as §1
A short description of assay [18]: Quantitative High-Throughput drug screen in 47 multiple myeloma cell lines against the NCATS MIPE library collection: MM1S_ATCC cell viability assay (AID 1918980). Note: potency is the fitted concentration of half-maximal effect; nearly all actives have a fitted effect of over 45% in size. The method in brief: as §1

The structures appear in SMILES notation. Results filed as inconclusive are left out. A number with no mark means an inactive call. Active and inactive are the calls of the source. Calls come from the whole dose curve; as a rule, active = well fitted curve in the direction sought with a large enough effect; inconclusive = small, poorly fitted or top-dose-only effect, or another doubt; inactive = no such curve, though single readings can be large; an effect the other way counts as inactive or inconclusive.

Consider `COc1cc2nccc(Oc3ccc(NC(=O)Nc4cc(C)on4)c(Cl)c3)c2cc1OC`, for which the Potency is 16.6 µM (active) in assay [1]; 23.5 µM (active) in assay [2]; 4.18 µM (active) in assay [3]; 16.6 µM (active) in [4]; 20.9 µM (active) in [5]; 0.118 µM (active) in assay [6]. Further, the Potency in assay [7] was 1.66 µM (active).

As to `CO[C@H]1/C=C\O[C@@]2(C)Oc3c(C)c(O)c4c(O)c(c5c(nc6cc(C)ccn65)c4c3C2=O)NC(=O)C(C)=CC=C[C@H](C)[C@H](O)[C@@H](C)[C@@H](O)[C@@H](C)[C@H](OC(C)=O)[C@H]1C`, the Potency is 8.33 µM (active) in [1], 0.0148 µM (active) in assay [2], 20.9 µM (active) in assay [10] and 16.6 µM (active) in assay [4]. Also, the Potency entry in assay [8], in assay [9], in assay [6] and in assay [7] was “inactive” in each case.

On to `O=c1[nH]c(=O)n([C@H]2C[C@@H](O)[C@@H](CO)O2)cc1I`, for which the Potency entry in assay [1], in assay [11], in assay [12], in assay [8], in assay [9] and in [14] was “inactive” throughout. Besides, the Potency entry in assay [4], in assay [15] and in [6] was “inactive” throughout. Also, the Potency in assay [13] was 6.62 µM (active); in assay [3], 2.09 µM (active). The viability – broadly, a read-out of living cells in per cent, often relative to untreated cells – in [16] is 119%.

For the molecule `CNC1[C@H](O)C(O[C@@H]2C(O)C(O[C@H]3O[C@H]([C@@H](C)NC)CC[C@H]3N)[C@@H](N)C[C@H]2N)OC[C@]1(C)O` (stereo partly drawn), the Potency entry in [1], in [11], in assay [12], in [8], in assay [13] and in assay [3] was “inactive” each time. Further, the Potency result in assay [17], in [4] and in [6] was “inactive” throughout. Besides, in assay [16], the viability is 103%.

As to `Cc1ccc(C(=O)N(CCCN)[C@@H](c2nc3cc(Cl)ccc3c(=O)n2Cc2ccccc2)C(C)C)cc1`, the Potency in assay [1] was 23.5 µM (active); in assay [2], 26.4 µM (active); in assay [12], 8.33 µM (active); in assay [16] it was 23.5 µM (active); in assay [5] it was 26.4 µM (active). Moreover, the Potency result in assay [3] was “inactive”.

Turning to `CC1(COc2ccc3c(c2)ncn3-c2ccc3cccc(N4CCC(N)CC4)c3n2)COC1`, the Potency in assay [1] is 14.8 µM (active); in assay [2], 1.48 µM (active); in [8], 1.48 µM (active); in assay [13] it was 0.526 µM (active); in [9] it was 1.18 µM (active); in assay [14], 0.59 µM (active). For the same molecule, the Potency is 1.05 µM (active) in [3], 0.059 µM (active) in assay [17], 0.0235 µM (active) in [15] and 16.6 µM (active) in assay [16].

For the molecule `N#CC(=C1Nc2ccccc2S1)c1ccnc(OCc2ccc(CN3CCOCC3)cc2)n1`, the Potency in assay [1] is 20.9 µM (active); in assay [2], 14.8 µM (active); in [12], 4.69 µM (active); in assay [18], 1.48 µM (active); in assay [13], 14.8 µM (active); in [9], 20.9 µM (active). For the same molecule, the Potency is 0.0372 µM (active) in [10]; 18.7 µM (active) in assay [3]; 8.33 µM (active) in [4]; 16.6 µM (active) in assay [15]; 1.18 µM (active) in assay [6]; 1.18 µM (active) in assay [7].

On to `COc1cc(N2CCN(C)CC2)ccc1Nc1nc(N)c(C(=O)c2c(Cl)cccc2Cl)s1`, for which the Potency in [1] was 4.18 µM (active); in assay [2], 8.33 µM (active); in assay [14], 14.8 µM (active); in [10], 20.9 µM (active); in [4] it was 18.7 µM (active); in [15] it was 20.9 µM (active). Moreover, the values for the Potency in [5] and in assay [7] were 18.7 µM (active) and 23.5 µM (active), respectively. Moreover, in assay [12], the Potency entry was “inactive”.

With `Cc1ccc(C(=O)N(CCCN)[C@@H](c2oc3cc(Cl)ccc3c(=O)c2Cc2ccccc2)C(C)C)cc1`, the Potency was 26.4 µM (active) in assay [1], 23.5 µM (active) in assay [2], 8.33 µM (active) in assay [12] and 20.9 µM (active) in [5]. For the same molecule, the Potency entry in assay [3] and in [4] was “inactive” each time.

Take `CCCCc1ccc(NS(=O)(=O)c2ccc(C)c(C(=O)N3CCN(c4cccc(C)c4C)CC3)c2)cc1`: the Potency in [1] is 23.5 µM (active); in assay [2], 18.7 µM (active); in [18], 14.8 µM (active); in assay [9] it was 23.5 µM (active); in [14] it was 23.5 µM (active); in assay [3], 18.7 µM (active). Also, the values for the Potency in [16] and in [5] were 20.9 µM (active) and 13.2 µM (active), respectively.
